Shown are actives, neighbours in structure and some others; about 5.2% of the full set was active somewhere.
FBPA coupling cs = counter-screen for Giardia aldolase inhibitors: coupling enzyme system; AID 2472; coupling enzyme system counterscreen, AmpLite Red fluorescence; activity change, negative = inhibition, % at 58.2 µM, hits read low; hit rate 0.67% among 290,000; in the data active = activity change below about -30%
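Counterscreen lacking aldolase: glyceraldehyde-3-phosphate coupling-enzyme reagent preincubated 10 min at RT with compound (at 57.5 uM final), then substrate/coupling system with AmpLite Red added; fluorescence read at 525/598 nm after 20 min RT.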
Tau fibril ThT = inhibitors of human tau fibril formation, thioflavin T binding; P10636; recombinant tau K18 P301L, heparin-induced fibrillization, ThT fluorescence; Potency, µM (titrated, usually from 57.4 µM), most hits filed as inhibitors; hit rate 2.1% among 270,000; also: nearly all actives have a fitted effect of over 55% in size
Target sequence (P10636 561-689 P618L limits assumed): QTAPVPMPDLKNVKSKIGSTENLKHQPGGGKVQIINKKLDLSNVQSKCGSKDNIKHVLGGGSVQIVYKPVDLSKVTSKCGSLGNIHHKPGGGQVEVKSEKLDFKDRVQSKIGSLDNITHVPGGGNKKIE
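Tau K18 P301L fragment (15 uM unlabeled plus 0.24 uM Alexa 594-labeled) in 100 mM sodium acetate pH 7 with compound, fibrillization induced by 20 uM heparin for 6 hr at 37 C. Thioflavin T (30 uM) added, fluorescence read after 1 hr (ex 450, em 510 nm).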
Sfp PPTase inh = blocks B. subtilis Sfp PPTase activity; Q9F4F7; Biochemical Sfp PPTase activity, qHTS; Potency, µM, most hits filed as inhibitors; hit rate 3.5% among 310,000; AID 1490;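 also: the enzyme is Sfp with the accession as filed and its product quenches rhodamine fluorescence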
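Step 1, compound plus 15 nM Sfp-PPTase, 15 min, room temperature. Step 2, add rhodamine-CoA (5 uM) and BHQ-2-YbbR (12.5 uM). Step 3, read 525/598 nm fluorescence at 0 and 30 min.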
Tau fluor counter = counter-screen for tau fibril formation inhibitors; tau K18 P301L (four-repeat tau fragment) Alexa594 fluorescence, heparin fibrillization; Potency, µM (series often up to 57.7 µM); hit rate 0.93% among 280,000; also: nearly all actives have a fitted effect of over 55% in size
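Human K18 P301L tau (15 uM unlabeled plus 0.24 uM Alexa 594-labeled, final) in 100 mM sodium acetate pH 7 was mixed with compound and 20 uM heparin and incubated 6 hr at 37 C.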
Tau fibril FP = inhibitors of human tau fibril formation; P10636; K18 P301L tau heparin fibrillization, Alexa594 FP, 6 h; Potency, µM (doses to about 57.7 µM), actives largely listed as inhibitors; hit rate 0.39% among 280,000; AID 1468; also: nearly all actives have a fitted effect of over 55% in size
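K18 P301L tau (15 uM unlabeled/0.24 uM Alexa 594-labeled, final) + compound + heparin 20 uM final; 100 mM NaOAc pH 7; 6 hr 37 C; ThT 30 uM final added, 1 hr RT; FP ex 555/em 632 nm.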
Large screens that a line does not name were inactive; [ ] = dose if it differs, or a comment. Unless noted, calls follow the shape of the dose curve; as a rule, active = well fitted curve in the direction sought with a large enough effect; inconclusive = small, poorly fitted or top-dose-only effect, or another doubt; inactive = no such curve, though single readings can be large; an effect the other way counts as inactive or inconclusive.

CC(N)(Cc1ccc(O)c(O)c1)C(=O)O (centres undefined)	Tau fibril ThT 4µM, Tau fluor counter inconclusive, Tau fibril FP inconclusive (no result: FBPA coupling cs, Sfp PPTase inh)
COc1ccc(C(=O)/C(=C\c2ccco2)N2C=CC=CC2=C(C#N)C#N)cc1	Tau fibril ThT 13µM, Sfp PPTase inh 18µM, Tau fluor counter inconclusive, Tau fibril FP inconclusive
CC(=O)c1ccccc1NC(=O)COC(=O)c1ccccc1NC(=O)c1ccccc1	Sfp PPTase inh 28.2µM
COc1cc(C(=O)NC(=S)Nc2cccc3nc(C)ccc23)cc(OC)c1OC	none
c1cc2c(cc1C1CCCCC1)c1c3n2CCN=C3CCC1	Sfp PPTase inh 79.4µM
CC(=O)C1=C(c2ccc(Cl)c(Cl)c2)N(C(C)=O)n2cnnc2S1	Tau fibril ThT 4.5µM, Tau fluor counter inconclusive, Tau fibril FP inconclusive (no result: FBPA coupling cs, Sfp PPTase inh)
COc1ccccc1NS(=O)(=O)c1cc(NC(=O)C2CC2)ccc1N1CCOCC1	Tau fluor counter inconclusive
CC1CC=CC2C1C(=O)N(Cc1ccccc1)C2c1ccc(-c2ccoc2)cc1F (centres undefined)	none (no result: Tau fibril ThT, Tau fluor counter, Tau fibril FP)
CCOC(=O)c1ccc(NC(=O)c2cc3ccccc3o2)cc1	Sfp PPTase inh 79µM, Tau fluor counter inconclusive
CCOC(=O)C(=O)c1c(C)cc2ccccn12	none
O=C(CCN1CCc2ccccc2C(c2ccccc2)C1)c1ccc2c(c1)OCCO2 (centres undefined)	Sfp PPTase inh 44.7µM, Tau fibril FP inconclusive
O=C(CN1CCSc2ccccc21)NCc1ccccc1F	none (no result: FBPA coupling cs, Sfp PPTase inh)
N#Cc1cnc(NN)nc1	Sfp PPTase inh 6.3µM
Cc1cc(C)c2[nH]c(=O)c(C(c3nnnn3C(C)(C)C)N3CCN(C(=O)c4ccco4)CC3)cc2c1 (centres undefined)	Sfp PPTase inh 18µM
CCOc1ccc(/C(CCC(=O)O)=N/NC(=S)NC(C)C)cc1	Sfp PPTase inh 35µM
COC(=O)N/N=C/c1cc(Br)ccc1O	Tau fibril ThT inconclusive
COc1ccc(C(=O)Cn2c(Br)nc3c2c(=O)n(C)c(=O)n3C)cc1	Sfp PPTase inh 50µM
CCN(CC)S(=O)(=O)c1ccc2c(c1)N(CC(=O)NCCCN1CCN(c3cc(C)ccc3C)CC1)C(=O)CO2	none (no result: FBPA coupling cs, Sfp PPTase inh)
c1cc2c(cc1C1CCCCC1)c1c3n2CCCNC3CCC1 (centres undefined)	Tau fibril ThT inconclusive, Sfp PPTase inh 31.6µM
C/C(CC1CC(COCC(C)C)OC1=O)=N\NC(N)=S (centres undefined)	Sfp PPTase inh 50.1µM
Cc1ccc(-c2ccc(/C=N/c3ncn[nH]3)o2)cc1Cl	Sfp PPTase inh 56.2µM
C[S+](C)CC[C@H](N)C(=O)O	none (no result: FBPA coupling cs, Tau fibril ThT, Tau fluor counter, Tau fibril FP)
O=c1c2cc(N3CCOCC3)ccc2[nH]c(=S)n1CCCN1CCCCC1	FBPA coupling cs -38
Cc1nnc(N/N=C/c2ccc([N+](=O)[O-])cc2)n1N	FBPA coupling cs -45, Tau fibril ThT inconclusive
Cc1ccc(SCC(c2ccccc2)N2CCN(CCc3ccccc3)CCC2=O)cc1 (centres undefined)	none (no result: Tau fibril ThT, Tau fluor counter, Tau fibril FP)
COc1ccccc1/C=C/C(=O)OC(C)CN1CCOCC1 (centres undefined)	FBPA coupling cs -44.7
Cc1cccc(-c2noc(CNC(=O)c3ccccc3Br)n2)c1	none (no result: FBPA coupling cs, Sfp PPTase inh)
CC(C)Oc1ccc(CNC(=O)CCCn2c(=O)c3cccn3c3cccnc32)cc1	none (no result: FBPA coupling cs, Sfp PPTase inh)
O=C(CSc1nnc(-c2ccccc2)c(-c2ccccc2)n1)NCCc1ccccc1	none (no result: FBPA coupling cs, Sfp PPTase inh)
Nc1ccc(C(=O)N/N=C\c2cc(N=Nc3cccc4ccccc34)ccc2O)cc1	Tau fibril ThT 3.2µM, Tau fluor counter inconclusive
CCCCCCC(=O)N(O)C1CC(=O)N(c2ccc(Cl)cc2)C1=O (centres undefined)	Sfp PPTase inh 25.1µM
O=C1C2=C(C(=O)c3ccccc31)C1O[C@](CCCCN3C(=O)c4ccccc4C3=O)(Cc3c1ccc1ccccc31)O2	none (no result: Tau fibril ThT, Tau fluor counter, Tau fibril FP)
O=C(CSc1ccccc1)NCc1ccco1	none
COc1ccccc1/C=C/C(=O)Nc1ccc2c(c1)OCCO2	Tau fibril ThT inconclusive, Tau fluor counter inconclusive
CC(C)Oc1ccc(CNS(=O)(=O)c2ccc(-c3cc(C(F)(F)F)on3)s2)cc1	none (no result: FBPA coupling cs, Sfp PPTase inh)
COc1cc(NC(=O)CSc2nnc(C)n3c2cc2oc(C)cc23)cc(OC)c1	Tau fibril ThT inconclusive (no result: FBPA coupling cs, Sfp PPTase inh)
COc1ccc(/C=C2/C(=O)N(c3ccccc3)N=C2C)cc1Br	Sfp PPTase inh 50µM (no result: Tau fibril ThT, Tau fluor counter, Tau fibril FP)
